Most compounds without a hit are left out; they make up all but 13% or so of the library.
Pf growth 96h: P. falciparum growth inhibition at 96 hour, primary screen for plastid delayed-death inhibitors; 320,000 compounds, 6.9% hits; P. falciparum luciferase reporter growth, 96 h; Potency, µM (series often up to 28.7 µM), usual class: inhibitors
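Cell-based qHTS: luciferase-tagged P. falciparum in erythrocytes (2% hematocrit, 0.05% parasitemia final) incubated with compounds for 96 hours, 37 C, 5% CO2; luciferase detection reagent then added and luminescence measured.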
Pf growth 48h: P. falciparum growth inhibition at 48 hours (one generation). P. falciparum luciferase growth in erythrocytes, 48 h. 310,000 compounds, 5.9% hits. Potency, µM (titrated, usually from 28.7 µM), usual class: inhibitors
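Luciferase-expressing P. falciparum in infected erythrocytes (2% hematocrit, 0.1% parasitemia final) in RPMI 1640/0.5% Albumax were exposed to compound for 48 hours at 37 C, 5% CO2; growth read as luminescence.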
HCV inh: inhibitors of hepatitis C virus infection; Huh7.5.1 HCVcc-Cre infection, luciferase reporter, 44 h; Potency, µM (top dose mostly 41.8 µM), hits mostly inhibitors; 340,000 compounds, 3.4% hits
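Infectious HCV cell culture screen: compound-treated cells (1,000/well, pre-plated 4 h) are infected with HCVcc-Cre at roughly 0.5 moi and grown 44 h. Infection is quantified by luciferase signal after 15 min substrate incubation at room temperature.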
HCMV antiviral: inhibitors of human cytomegalovirus. activity change, negative = inhibition, % at 57.5 µM. 410,000 compounds, 4.5% hits. HFF cells, HCMV-luciferase reporter, 72 h; hits give low values. AID 1259415; in the data active = activity change below about -60%; inconclusive = no clear call, values can overlap the other calls; inactive = above about -39%
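Two-dose cell screen: HFF monolayers treated with compounds and infected with luciferase-expressing HCMV at 1 PFU/cell, 72 h at 37C, then lysed for luciferase measurement.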
Each line names hits and unclear results; the compound was inactive in the other large screens. Unless noted, calls come from the whole dose curve; as a rule, active = well fitted inhibition curve with a large enough effect; inconclusive = small, poorly fitted or top-dose-only effect, or another doubt; inactive = no such curve, though single readings can be large or run the other way.

CCc1noc(C)c1C(=O)Nc1cccc(S(=O)(=O)N2CCCCCC2)c1	Pf growth 48h inconclusive, HCV inh inconclusive
Cc1ccc(NS(=O)(=O)c2cccc(C(=O)N/N=C/c3c(C)nn(-c4ccccc4)c3N3CCCC3)c2)c(C)c1	Pf growth 96h inconclusive, HCV inh 12.6µM
Cc1cc(C)c(C(=O)N2CCCC(N3CCN(c4cccc(C(F)(F)F)c4)CC3)C2)o1 (stereo unspecified)	Pf growth 96h inconclusive, Pf growth 48h inconclusive, HCV inh 11µM
CCCCN1C(=O)C(O)(c2c[nH]c3ccccc23)c2cc(Br)ccc21 (stereo unspecified)	none (no result: Pf growth 96h, Pf growth 48h, HCV inh)
Nc1nonc1N/N=C/c1c(O)ccc2ccccc12	none
Cc1ccccc1-c1noc(CCC(=O)Nc2cccc(C)c2C)n1	none (no result: Pf growth 96h, Pf growth 48h, HCV inh)
CCOC(=O)[C@H]1[C@H]2COc3ccc(Br)cc3[C@@H]2N2C(=O)c3ccc(F)cc3NC(=O)[C@@]12C	Pf growth 96h inconclusive, Pf growth 48h inconclusive, HCV inh inconclusive
OC1(c2cccc(C(F)(F)F)c2)CCN(c2ncnc3c2[nH]c2ccc(F)cc23)CC1	HCV inh 0.71µM, HCMV antiviral -87
CC(=O)Nc1ccc(-c2csc(NNC(=O)c3ccc(C)cc3)n2)cc1	HCMV antiviral inconclusive
Cc1cc(C(=O)N2CCCC(N3CCN(c4cccc(C(F)(F)F)c4)CC3)C2)no1 (stereo unspecified)	Pf growth 48h inconclusive
Cc1ccc(-n2cc(CNCCc3ncc(C)[nH]3)c(-c3ccc(F)cc3)n2)cc1	Pf growth 48h 1.65µM, HCV inh inconclusive
CSCC(C)N1CCC(n2nccc2NC(=O)CCCc2ccccc2)CC1 (stereo unspecified)	Pf growth 96h inconclusive, HCMV antiviral active
CCN(CC)c1ccc(NC(=O)CCc2c(C)nc3ncnn3c2C)c(C)c1	none (no result: Pf growth 96h, Pf growth 48h, HCV inh)
Cc1cc(NC(=O)c2cccc(S(=O)(=O)N3c4ccccc4CC3C)c2)no1 (stereo unspecified)	Pf growth 96h 5.2µM, Pf growth 48h 3.3µM, HCV inh inconclusive
Cc1cccc(-c2nc3c(c(SCC(=O)N4CCOCC4)n2)Cc2c(CO)cnc(C)c2O3)c1	Pf growth 48h 5.9µM, HCV inh 11µM (no result: HCMV antiviral)
CCNc1ccc(C(=O)N/N=C/c2c(C)nn(-c3ccccc3)c2N2CCCC2)cc1[N+](=O)[O-]	HCV inh inconclusive
COc1ccc(C2CC(=O)c3cc(-c4nc(-c5ccc(Cl)cc5)c(C)s4)c(=O)[nH]c3C2)cc1 (stereo unspecified)	none (no result: Pf growth 96h, Pf growth 48h, HCV inh)
Cc1ccc(C2(C)NC(=O)N(CC(=O)Nc3nc(-c4ccccn4)cs3)C2=O)cc1 (stereo unspecified)	Pf growth 96h 3.3µM, Pf growth 48h 2.3µM, HCV inh 6.3µM
COc1ccc(C(=O)O)cc1S(=O)(=O)N1CCCc2ccccc21	none
C/C(N)=C(/C#N)C(=O)CSc1cc(C)c2cc(C)cc(C)c2n1	HCV inh 10µM
COc1ccc(/C=N/N=C(\N)c2nonc2N)cc1	Pf growth 96h 1.3µM
CCOC(=O)N1CCN(c2cc(NCCC(=O)O)c3c4c(onc24)-c2ccccc2C3=O)CC1	Pf growth 48h 8.3µM, HCV inh inconclusive (no result: HCMV antiviral)
O=C(Nc1cccc(OCc2cc(=O)n3ccccc3n2)c1)c1ccccc1Br	none (no result: Pf growth 96h, Pf growth 48h, HCV inh)
NC(=O)CC(NC(=O)Cc1cccc2ccccc12)c1ccc(NCCc2ccccc2F)c([N+](=O)[O-])c1 (stereo unspecified)	Pf growth 96h inconclusive, Pf growth 48h inconclusive, HCMV antiviral -81
O=C(CC1SC(=Nc2cccc3ccccc23)N(Cc2ccccn2)C1=O)Nc1ccccc1Br (stereo unspecified)	Pf growth 96h 8.28µM, Pf growth 48h 9.28µM
O=C(N/N=C/c1cc2c3c(c1O)CCCN3CCC2)c1ccccc1O	Pf growth 96h 2.62µM, Pf growth 48h 3.29µM, HCV inh 3.16µM, HCMV antiviral -99.9
CCN(CC)c1ccc(C(=O)NCc2ccc3c(c2)CCN3C(C)=O)cc1	none (no result: Pf growth 96h, Pf growth 48h, HCV inh)
CC(=O)N1CC2(CC(=O)OC(C)C)CN(C(C)=O)CC(CC(=O)OC(C)C)(C1)C2=O	Pf growth 96h 12µM
COc1ccc(-c2cc(OC(=O)c3ccccc3Cl)c3c(C)oc(C)c3c(=O)c2)cc1OC	none (no result: Pf growth 96h, Pf growth 48h, HCV inh)
O=C(CSc1nnc(SCc2ccccc2)s1)N/N=C/c1c(Cl)cccc1Cl	HCMV antiviral inconclusive
O=C(COC(=O)CNC(=O)c1ccc([N+](=O)[O-])o1)Nc1ncc(C(F)(F)F)cc1Cl	Pf growth 96h inconclusive, Pf growth 48h inconclusive, HCV inh 2.8µM
COc1cc(C(=O)Nc2ccc(S(=O)(=O)Nc3cnc4ccccc4n3)cc2)cc(OC)c1OC	Pf growth 96h 11.7µM, Pf growth 48h inconclusive
N#Cc1ccccc1OCC(=O)Nc1cccc(S(=O)(=O)N2CCCC2)c1	Pf growth 96h inconclusive, Pf growth 48h inconclusive, HCV inh inconclusive
CCOc1ccc(N(C)C(CNS(=O)(=O)c2ccccc2)c2ccccc2)cc1 (stereo unspecified)	none (no result: Pf growth 96h, Pf growth 48h, HCV inh)
CCCCc1nn2c(=O)cc(COC(=O)c3ccc4c(c3)OCO4)nc2s1	none (no result: Pf growth 96h, Pf growth 48h, HCV inh)
CC(C)N1CCN(Cc2ccccc2-c2ccco2)CC1CCO (stereo unspecified)	Pf growth 96h inconclusive
COc1ccc(-n2cc(CNCCc3nc(C)cc(C)n3)c(-c3ccccc3Cl)n2)cc1	Pf growth 96h inconclusive, Pf growth 48h 11.7µM, HCV inh inconclusive, HCMV antiviral inconclusive
COc1ccc(NC(=O)CCCN2C(=O)/C(=C\c3ccco3)SC2=S)cc1	Pf growth 96h 5.2µM, HCV inh inconclusive, HCMV antiviral -101
